# In article PMC5540273 (PLoS ONE, 2017):
# Legend:
# Settings in all cases: concentration: 1 μM, replicates: in singlicate; n = 1
# MINK = system: T1, MINK
# T1 construct: gene MINK1
# MKK7 = system: MKK7
# MKNK1 = system: MKNK1
# MKNK2 = system: MKNK2
# MLCK = system: T2, MLCK
# T2 construct: gene MYLK3
# MLK1 = system: T3, MLK1
# T3 construct: gene MAP3K9
# MLK2 = system: MLK2
# MLK3 = system: MLK3
# MRCKA = system: MRCKA
# MRCKB = system: T4, MRCKB
# T4 construct: gene CDC42BPB
# MST1R = system: MST1R
# MST1 = system: T5, MST1
# T5 construct: gene STK4
# MST2 = system: T6, MST2
# T6 construct: gene STK3
# MST3 = system: T7, MST3
# T7 construct: gene STK24
# MST4 = system: MST4
# MTOR = system: MTOR
# MUSK = system: MUSK
# MYLK2 = system: MYLK2
# MYLK4 = system: MYLK4
# MYLK = system: MYLK
# 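Note: KINOMEscan kinase panel screen.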
SMILES,%Inh (MINK) [%],%Inh (MKK7) [%],%Inh (MKNK1) [%],%Inh (MKNK2) [%],%Inh (MLCK) [%],%Inh (MLK1) [%],%Inh (MLK2) [%],%Inh (MLK3) [%],%Inh (MRCKA) [%],%Inh (MRCKB) [%],%Inh (MST1R) [%],%Inh (MST1) [%],%Inh (MST2) [%],%Inh (MST3) [%],%Inh (MST4) [%],%Inh (MTOR) [%],%Inh (MUSK) [%],%Inh (MYLK2) [%],%Inh (MYLK4) [%],%Inh (MYLK) [%]
O=C(Nc1n[nH]c2nc(-c3ccco3)c(Br)cc12)C1CCN(Cc2ccccc2)C1.O=C(O)[C@H](O)[C@@H](O)C(=O)O (stereo not drawn) [SB-742034],15,0,0,27,25,8,20,9,0,0,7,0,46,13,9,0,0,89,25,3
O=C1NC(=O)C(c2ccc(Cl)cc2)=C1Nc1ccc(O)cc1 [SB-340867],11,0,0,0,0,0,0,4,8,0,0,0,0,0,0,0,0,0,3,11
Cc1cnc(N)c(/C=C/c2cncc(C(=O)NCCc3ccc(Cl)cc3Cl)c2)c1.Cl [GSK190937],4,0,0,2,6,0,0,0,5,2,29,0,0,5,0,6,0,0,62,20
O=C(Nc1n[nH]c2nc(-c3cccs3)c(Br)cc12)C1CC1 [SB-735297],28,0,46,39,90,0,0,0,16,0,0,3,4,0,5,0,0,99.4,29,29
COc1ccc(-c2coc3ccc(-c4nnc(C)o4)cc23)cc1,0,0,0,0,0,0,5,1,0,0,0,0,0,0,0,5,4,18,14,0
Fc1ccc(-c2nc3n(c2-c2ccncc2)CCS3)cc1 [GI98581],45,0,0,2,15,3,19,21,2,25,39,29,25,0,0,12,15,14,0,12
CC(=O)c1cccc(NC(=O)NC2CCN(c3ccnc(Nc4ccc(F)cc4)n3)C2)c1 (stereo not drawn) [GSK1379710],11,0,27,0,0,0,0,3,20,0,31,0,22,3,0,21,8,0,21,11
Cc1ccc(NC(=O)Nc2ccccc2F)cc1-c1ccc(C(=O)Nc2ccncc2)cc1 [GSK1398477],0,0,4,0,11,4,17,33,17,30,33,22,7,0,0,11,31,19,7,23
Cc1cccc2c(-c3ccncn3)c(-c3ccc(F)cc3)nn12 [GW515532],0,0,0,3,0,0,28,4,0,0,26,7,0,15,0,9,12,0,0,0
CC(C)c1cc(-c2ccc3c(N)n[nH]c3c2)nc(N)n1 [GSK2250882],21,0,36,82,16,0,0,18,12,0,3,0,0,8,0,11,0,23,39,26
CC[C@@H]1CO[C@H](C(=O)Nc2ccccc2)CN1c1cc(-c2ccc3c(N)n[nH]c3c2)nc(NC)n1 [GSK2376236],0,0,6,0,0,0,0,14,14,0,26,0,10,0,0,9,2,8,10,22
Cn1cncc1C(=O)NC1CCN(c2ccnc(Nc3ccc(F)cc3)n2)C1 (stereo not drawn) [GSK1379717],0,10,0,5,0,0,0,0,2,0,34,0,34,0,0,0,0,1,0,0
O=C(Nc1n[nH]c2cc(-c3ccsc3)ccc12)C1CC1 [SB-732932],67,8,0,54,65,3,0,0,13,0,22,0,34,16,27,0,11,97.1,22,24
CNC(=O)c1ccc(C)c(-n2c(C)cc(OCc3ccc(F)cc3F)c(Br)c2=O)c1,0,0,0,100,0,0,0,19,0,8,0,0,0,0,0,33,6,9,3,0
Cc1ccc(NC(=O)Nc2ccccc2)cc1-c1ccc(C(=O)Nc2ccncc2)cc1 [GSK1398471],3,23,3,0,0,0,0,4,5,24,29,0,0,0,0,0,4,0,3,20
Cn1cnc2c(N)ncnc21 [SKF-97623],0,0,38,0,0,0,0,0,12,0,0,0,24,0,0,4,0,0,0,0
Cc1c(Cn2c(C)c(C)n3c(=O)cc(N4CCOCC4)nc23)cccc1C(F)(F)F [GSK2328680],0,0,0,0,0,0,0,8,0,6,12,2,0,6,0,32,45,7,0,14
COC(=O)C(NC(=O)NC1CCN(c2ccnc(Nc3ccc(F)cc3)n2)C1)c1ccccc1 (stereo not drawn) [GSK1379712],7,32,24,6,5,0,0,6,10,0,35,0,28,3,0,31,12,10,13,12
COc1ccc(Nc2nccc(-c3ccc(NC(=O)c4cc5cc(F)ccc5[nH]4)cc3)n2)cc1 [GSK1229496],4,0,14,0,0,0,0,0,17,0,7,0,0,0,0,20,0,0,28,6
COC(=O)c1cccc(NC(=O)NC2CCN(c3ccnc(Nc4ccc(F)cc4)n3)C2)c1 (stereo not drawn) [GSK1379725],0,0,0,1,0,0,0,0,4,0,39,0,0,0,0,7,0,0,0,0
COc1ccc(Nc2nccc(N3CCC(NC(=O)c4cc5ccccc5s4)C3)n2)cc1 (stereo not drawn) [GSK1379738],0,26,22,11,0,0,0,0,12,0,27,0,0,0,0,15,0,0,3,11

SMILES,%Inh (MINK) [%],%Inh (MKK7) [%],%Inh (MKNK1) [%],%Inh (MKNK2) [%],%Inh (MLCK) [%],%Inh (MLK1) [%],%Inh (MLK2) [%],%Inh (MLK3) [%],%Inh (MRCKA) [%],%Inh (MRCKB) [%],%Inh (MST1R) [%],%Inh (MST1) [%],%Inh (MST2) [%],%Inh (MST3) [%],%Inh (MST4) [%],%Inh (MTOR) [%],%Inh (MUSK) [%],%Inh (MYLK2) [%],%Inh (MYLK4) [%],%Inh (MYLK) [%]
CC(=O)c1c(C)c2cnc(Nc3ccc(N4CCNCC4)cn3)nc2n(C2CCCC2)c1=O,0,0,0,0,8,0,0,0,0,35,6,0,0,5,0,55,8,6,0,9
FC(F)(F)c1ccccc1-c1cc(-c2c[nH]nc2-c2ccccn2)ccn1 [GW679396],11,0,5,0,4,0,0,1,0,0,13,4,0,5,0,0,0,26,0,8
Nc1cccc(-c2ccc3c(N)n[nH]c3c2)n1 [GSK2192730],50,0,13,61,76,0,0,0,0,0,33,0,21,9,0,15,4,90,72,34
COc1cccc(C2=C(Nc3cc(Cl)c(O)c(Cl)c3)C(=O)NC2=O)c1 [SB-390767],0,26,6,26,0,0,4,0,0,3,13,100,29,0,0,44,5,10,9,0
Cc1ccccc1Cn1ccn2c(=O)cc(N3CCOCC3)nc12 [GSK2269905],0,0,0,10,0,0,17,3,0,0,17,0,0,0,0,9,2,8,0,0
Nc1nccc(-c2c(-c3ccc(F)cc3)ncn2C2CCN(Cc3ccccc3)CC2)n1 [SB-219980],32,0,0,0,5,11,8,0,0,20,0,17,8,0,0,23,0,0,0,0
CN1c2ccc(-c3ccc(C(N)=O)cc3)cc2-c2[nH]ncc2S1(=O)=O,53,3,0,0,0,19,26,3,0,3,0,0,0,0,2,14,0,0,0,73
COc1ccc(CSc2nnc(-c3ccc4ncsc4c3)o2)cc1C(F)(F)F,0,0,0,0,0,0,23,0,0,0,0,0,0,0,0,8,1,16,1,0
CS(=O)(=O)Cc1ccc(Nc2nccc(-c3c(-c4cccc(NC(=O)C5CCCCC5)c4)nn4ncccc34)n2)cc1 [GSK350559],0,21,25,13,3,2,7,13,0,0,11,11,44,3,23,18,0,0,0,31
CNc1nc(-c2ccc3c(N)n[nH]c3c2)cc(N2C[C@@H](C(=O)Nc3ccccc3)CC[C@H]2C)n1 [GSK2298859],0,0,0,0,0,0,0,28,10,0,26,0,0,0,4,3,0,9,0,11
c1ccc(-c2ccnc3[nH]ccc23)cc1 [SB-693578],19,0,0,25,0,0,0,0,15,0,9,3,4,0,0,29,0,0,0,12
Fc1ccc(-c2nc[nH]c2-c2ccncc2)cc1 [SB-217360],58,9,0,0,0,0,30,1,37,27,0,13,0,0,0,4,0,0,0,3
CS(=O)(=O)CCNCc1nc(-c2ccc3ncnc(Nc4ccc(OCc5ccccc5)c(Cl)c4)c3c2)cs1.Cl [GW582764],0,0,0,0,89,0,0,0,3,0,14,0,0,0,0,8,0,3,0,0
CNc1cc(-c2ccc3c(N)n[nH]c3c2)nc(N)n1 [GSK2224810],29,0,4,31,73,7,0,2,6,8,27,0,0,24,0,0,0,64,56,10
COC(=O)c1cccc(NC(=O)NC2CCN(c3ccnc(Nc4ccc(OC)cc4)n3)C2)c1 (stereo not drawn) [GSK1379746],0,7,3,2,4,0,0,0,24,0,42,0,10,0,0,19,0,4,0,0
Cc1ccc(-c2nc(Nc3ccncc3)c3ccccc3n2)s1 [GSK189015],2,0,5,17,14,6,49,5,24,21,37,6,21,11,5,10,17,26,7,19
Cl.Cl.Cl.N#Cc1ccc(CCNc2nccc(-c3cccc(CN4CCNCC4)c3)n2)cc1 [GSK2137462],3,0,46,2,0,0,0,0,48,19,37,0,0,18,0,0,14,12,38,35
Cc1c(Cn2c3ccccc3n3c(=O)cc(N4CCOCC4)nc23)cccc1C(F)(F)F [GSK2306394],0,0,0,6,0,0,2,0,0,0,0,15,12,2,0,3,6,17,0,2
CS(=O)(=O)CCNCc1nc(-c2ccc3ncnc(Nc4ccc5c(cnn5Cc5ccccc5)c4)c3c2)cs1.Cl.Cl [GW569716],1,0,0,23,0,1,0,0,17,18,10,3,0,0,0,17,0,0,10,0
Cc1ccc(NC(=O)c2ccc(Cl)cc2)cc1-c1ccc(C(=O)Nc2ccncc2)cc1 [GSK1398467],0,0,0,12,0,0,9,15,9,3,28,9,0,4,0,0,2,0,0,2
COc1ccc(CSc2nnc(-c3ccc4nccn4c3)o2)cc1C(F)(F)F,12,0,0,0,2,0,4,3,3,20,0,0,0,15,7,0,9,8,21,0
